These results are taken from PubChem BioAssay.

Values without a mark were called inactive. Active and inactive are the calls of the source.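 Rule for the calls, unless noted: active = mean inhibition over 43.08%, the solvent-only control mean plus 3 SD; inactive = the rest.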

The target of experiment [1] is Nuclear receptor coactivator 3 (Homo sapiens) (UniProt Q9Y6Q9). Nature of the experiment: SRC3 coactivator transcriptional activity inhibitors, confirmation, cell-based, luminescence, quadruplicate (AID 588792).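 Note: 0% = DMSO treated cells and 100% = gossypol at 36 µM.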 The settings on record: HEK293 GAL4-SRC3 luciferase reporter, at 3.6 µM, hits give high values.
Experiment [2] has as its system transactivating tegument protein VP16 (Human herpesvirus 1), Gal4-VP16 luciferase reporter. Nature of the experiment: VP16 transactivation inhibitors, counter-screen for SRC3 inhibitor project, cell-based, luminescence, high throughput (AID 588794; in the data active = inhibition above about 30%). The settings on record: mammalian cells, VP16-driven luciferase reporter luminescence; at 3.6 µM; hits give high values.

Experiment [3] in a line: StAR promoter reporter inhibitors, counter-screen for LRH-1 inverse agonist project, cell-based, luminescence, high throughput (AID 651611; in the data active = inhibition above about 28%). The conditions noted are these: StAR promoter luciferase reporter counterscreen, at 3.6 µM, hits give high values.
For experiment [4], the target named is Nuclear receptor subfamily 5 group A member 2 (Homo sapiens) (UniProt O00482). Nature of the experiment: LRH-1 (NR5A2) inverse agonists, retest, confirmation, cell-based, luminescence (AID 651613; in the data active = inhibition above about 42%;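 note: HEK293T cells co-transfected with LRH-1 and StAR promoter luciferase reporter; 0% = vehicle wells and 100% = parental cells lacking receptor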). The conditions noted are these: cell-based LRH-1 luciferase reporter, inverse agonism; at 3.6 µM; hits give high values.
Experiment [5] deals with Steroidogenic factor 1 (Homo sapiens) (UniProt Q13285). Nature of the experiment: SF1 (NR5A1) inverse agonists, counter-screen for LRH-1 inverse agonist project, cell-based, luminescence, high throughput (AID 651614; in the data active = inhibition above about 44%;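 note: cells cotransfected with StAR promoter reporter and SF1 expression vector; 0% = vehicle on cells with receptor and 100% = vehicle on cells lacking receptor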). The settings on record: cell-based SF1 luciferase reporter, at 3.6 µM, hits give high values.
Experiment [6] can be described thus: VP16 transactivation reporter inhibitors, counter-screen for LRH-1 inverse agonist project, cell-based, luminescence, high throughput (AID 651615; in the data active = inhibition above about 33%). The conditions noted are these: Gal4-VP16 luciferase reporter cells, at 3.6 µM, hits give high values.
Experiment [7] relates to transactivating tegument protein VP16 (Human herpesvirus 1). In words: VP16 transactivation reporter inhibitors, counter-screen for SRC2 inhibitor project, cell-based, luminescence, single concentration (AID 652007; in the data active = inhibition above about 36%). The settings on record: cell-based VP16 transactivation luciferase reporter, at 8.9 µM, hits give high values.
The target of experiment [8] is Nuclear receptor coactivator 2 (Homo sapiens) (UniProt Q15596). Nature of the experiment: SRC2 coactivator transcriptional activity inhibitors, confirmation, cell-based, luminescence, HEK293, triplicate (AID 652008;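 active = mean inhibition above 46.5%, the solvent-only control mean plus 3 SD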;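 note: 0% = DMSO-treated cells and 100% = Gossypol at 36 µM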). The conditions noted are these: HEK293 GAL4-SRC2 luciferase reporter, at 8.9 µM, hits give high values.
Chain of Nuclear receptor coactivator 2 (Homo sapiens) (Q15596 whole entry, looked up, the tested form may be a part): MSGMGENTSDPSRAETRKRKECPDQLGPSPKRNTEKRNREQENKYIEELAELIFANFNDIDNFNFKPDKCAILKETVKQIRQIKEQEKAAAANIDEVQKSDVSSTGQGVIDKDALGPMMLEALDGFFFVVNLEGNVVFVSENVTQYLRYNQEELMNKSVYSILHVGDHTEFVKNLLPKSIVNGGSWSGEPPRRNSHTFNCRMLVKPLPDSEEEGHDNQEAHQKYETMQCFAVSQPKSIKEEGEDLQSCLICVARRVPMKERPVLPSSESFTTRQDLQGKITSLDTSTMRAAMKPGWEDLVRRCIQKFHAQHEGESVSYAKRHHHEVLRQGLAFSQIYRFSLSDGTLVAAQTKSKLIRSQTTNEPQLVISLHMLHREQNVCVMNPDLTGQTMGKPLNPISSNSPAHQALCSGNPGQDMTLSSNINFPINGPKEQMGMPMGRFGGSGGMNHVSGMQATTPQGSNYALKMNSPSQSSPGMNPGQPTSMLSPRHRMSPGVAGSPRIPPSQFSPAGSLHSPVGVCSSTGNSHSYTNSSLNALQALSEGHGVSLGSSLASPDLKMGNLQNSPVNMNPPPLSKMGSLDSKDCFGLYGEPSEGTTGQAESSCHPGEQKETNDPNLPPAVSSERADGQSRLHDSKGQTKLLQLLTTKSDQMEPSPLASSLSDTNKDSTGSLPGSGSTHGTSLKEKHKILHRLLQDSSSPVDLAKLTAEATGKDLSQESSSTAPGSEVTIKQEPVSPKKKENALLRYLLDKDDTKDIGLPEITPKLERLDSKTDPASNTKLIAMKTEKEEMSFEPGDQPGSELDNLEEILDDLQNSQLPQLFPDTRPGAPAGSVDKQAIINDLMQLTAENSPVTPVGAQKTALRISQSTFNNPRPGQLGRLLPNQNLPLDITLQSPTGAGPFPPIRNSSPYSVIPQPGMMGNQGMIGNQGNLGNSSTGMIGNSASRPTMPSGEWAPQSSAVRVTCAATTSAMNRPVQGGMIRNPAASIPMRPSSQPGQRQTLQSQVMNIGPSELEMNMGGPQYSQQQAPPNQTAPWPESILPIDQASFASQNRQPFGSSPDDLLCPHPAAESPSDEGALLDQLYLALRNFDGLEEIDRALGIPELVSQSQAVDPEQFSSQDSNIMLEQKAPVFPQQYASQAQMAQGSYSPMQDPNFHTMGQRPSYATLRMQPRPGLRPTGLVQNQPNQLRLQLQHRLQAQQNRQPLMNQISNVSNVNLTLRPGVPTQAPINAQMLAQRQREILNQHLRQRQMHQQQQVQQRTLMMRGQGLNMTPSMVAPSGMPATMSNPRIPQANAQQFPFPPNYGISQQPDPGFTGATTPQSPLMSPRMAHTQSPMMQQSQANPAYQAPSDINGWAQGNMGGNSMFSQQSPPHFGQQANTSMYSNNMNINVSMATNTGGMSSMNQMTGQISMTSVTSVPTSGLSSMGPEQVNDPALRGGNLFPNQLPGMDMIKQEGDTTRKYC

Chain of Nuclear receptor subfamily 5 group A member 2 (Homo sapiens) (O00482 whole entry, looked up): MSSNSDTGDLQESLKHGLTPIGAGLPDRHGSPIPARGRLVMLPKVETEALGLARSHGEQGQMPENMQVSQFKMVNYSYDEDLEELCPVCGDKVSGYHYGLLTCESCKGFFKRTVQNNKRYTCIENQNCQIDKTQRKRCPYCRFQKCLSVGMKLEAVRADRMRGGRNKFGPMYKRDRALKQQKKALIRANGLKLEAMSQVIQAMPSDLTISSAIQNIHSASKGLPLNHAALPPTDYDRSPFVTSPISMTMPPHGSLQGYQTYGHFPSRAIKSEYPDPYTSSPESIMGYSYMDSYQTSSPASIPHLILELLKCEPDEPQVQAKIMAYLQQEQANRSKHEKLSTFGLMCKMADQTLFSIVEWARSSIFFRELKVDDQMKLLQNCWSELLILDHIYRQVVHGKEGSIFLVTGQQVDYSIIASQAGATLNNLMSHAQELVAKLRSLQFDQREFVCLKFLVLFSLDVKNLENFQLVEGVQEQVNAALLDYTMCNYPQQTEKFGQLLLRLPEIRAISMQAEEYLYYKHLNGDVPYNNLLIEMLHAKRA
Chain of Nuclear receptor coactivator 3 (Homo sapiens) (Q9Y6Q9 whole entry, looked up, the tested form may be a part): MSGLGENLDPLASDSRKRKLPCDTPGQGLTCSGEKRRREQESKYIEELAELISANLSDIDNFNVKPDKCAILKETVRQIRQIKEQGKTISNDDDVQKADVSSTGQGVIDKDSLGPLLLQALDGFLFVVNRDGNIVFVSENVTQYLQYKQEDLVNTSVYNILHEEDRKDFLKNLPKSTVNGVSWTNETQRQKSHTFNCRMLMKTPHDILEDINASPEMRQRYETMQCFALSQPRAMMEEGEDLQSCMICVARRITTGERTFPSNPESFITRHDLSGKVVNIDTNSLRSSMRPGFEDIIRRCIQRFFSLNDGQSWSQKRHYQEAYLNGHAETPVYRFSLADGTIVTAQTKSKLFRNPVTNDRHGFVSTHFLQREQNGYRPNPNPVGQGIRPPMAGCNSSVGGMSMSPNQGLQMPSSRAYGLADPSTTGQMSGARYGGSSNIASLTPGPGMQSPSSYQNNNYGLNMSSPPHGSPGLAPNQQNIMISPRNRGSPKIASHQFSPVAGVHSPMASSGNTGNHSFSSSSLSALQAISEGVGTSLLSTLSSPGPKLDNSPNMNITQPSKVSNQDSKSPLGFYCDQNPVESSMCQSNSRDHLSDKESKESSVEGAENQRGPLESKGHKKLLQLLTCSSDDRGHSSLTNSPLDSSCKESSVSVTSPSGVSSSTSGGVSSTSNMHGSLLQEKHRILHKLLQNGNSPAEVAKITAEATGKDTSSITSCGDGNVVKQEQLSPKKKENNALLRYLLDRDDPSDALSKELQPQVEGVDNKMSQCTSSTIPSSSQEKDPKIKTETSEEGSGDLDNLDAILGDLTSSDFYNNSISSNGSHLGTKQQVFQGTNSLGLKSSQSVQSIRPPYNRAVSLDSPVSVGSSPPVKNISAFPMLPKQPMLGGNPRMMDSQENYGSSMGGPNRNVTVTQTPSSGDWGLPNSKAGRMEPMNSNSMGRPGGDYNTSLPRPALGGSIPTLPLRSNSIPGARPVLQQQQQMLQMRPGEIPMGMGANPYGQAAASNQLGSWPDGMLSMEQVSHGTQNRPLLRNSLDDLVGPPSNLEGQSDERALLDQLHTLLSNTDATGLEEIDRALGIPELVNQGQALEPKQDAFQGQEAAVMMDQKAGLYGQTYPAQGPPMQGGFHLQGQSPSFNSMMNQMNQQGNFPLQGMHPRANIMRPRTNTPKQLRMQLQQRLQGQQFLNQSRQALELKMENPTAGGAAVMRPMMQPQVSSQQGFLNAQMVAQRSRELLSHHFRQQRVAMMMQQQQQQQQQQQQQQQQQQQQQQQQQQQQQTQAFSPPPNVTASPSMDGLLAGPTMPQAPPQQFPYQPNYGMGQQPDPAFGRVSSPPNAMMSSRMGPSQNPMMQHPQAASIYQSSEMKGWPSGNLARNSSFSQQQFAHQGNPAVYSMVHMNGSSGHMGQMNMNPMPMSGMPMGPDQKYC
Chain of Steroidogenic factor 1 (Homo sapiens) (Q13285 whole entry, looked up, the tested form may be a part): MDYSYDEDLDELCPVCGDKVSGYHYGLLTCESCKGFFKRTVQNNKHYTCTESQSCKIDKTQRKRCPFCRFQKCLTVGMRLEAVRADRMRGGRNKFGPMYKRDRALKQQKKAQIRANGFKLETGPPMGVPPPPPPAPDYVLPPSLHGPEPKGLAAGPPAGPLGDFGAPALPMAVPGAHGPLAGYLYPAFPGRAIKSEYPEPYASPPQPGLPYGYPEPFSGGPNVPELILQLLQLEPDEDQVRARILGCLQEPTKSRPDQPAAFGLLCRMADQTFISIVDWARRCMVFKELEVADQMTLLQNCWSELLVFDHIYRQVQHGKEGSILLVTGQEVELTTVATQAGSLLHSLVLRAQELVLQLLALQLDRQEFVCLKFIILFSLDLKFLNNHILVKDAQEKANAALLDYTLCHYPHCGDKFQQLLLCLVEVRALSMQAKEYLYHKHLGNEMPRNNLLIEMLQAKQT

With `COc1cc(N(C)C)ccc1C=c1c2ccccc2n2c1cc(-c1ccccc1)[n+]2C`, the inhibition in experiment [1] was 57.7% (active); in experiment [2], 67.2% (active); in experiment [3] it was 56.9% (active); in experiment [4], 109% (active); in experiment [5], 87.4% (active); in experiment [6], 92.5% (active).
In the case of `O=C(Nc1ccc(S(=O)(=O)Nc2ccccc2)cc1)c1ccc(CN2CCOCC2)cc1`, the inhibition was 9.71% in experiment [1]; 36% (active) in experiment [2]; 21.8% in experiment [3]; 56.4% (active) in experiment [4]; 57.4% (active) in experiment [5]; 57.6% (active) in experiment [6].
For `O=C(Nc1ccc(F)cc1)Nc1cc(OCC(F)(F)F)cc(OCC(F)(F)F)c1`, the inhibition in experiment [1] was 17%; in experiment [2], 29.6% (active); in experiment [3] it was 53.8% (active); in experiment [4] it was 98.5% (active); in experiment [5], 75.6% (active); in experiment [6] it was 78% (active).
Turning to `COc1ccc(-c2n(Cc3ccccc3)c3ccccc3[n+]2Cc2ccccc2)cc1`, the inhibition was 64% (active) in experiment [1]; 66.2% (active) in experiment [2]; 76.3% (active) in experiment [3]; 109% (active) in experiment [4]; 90.3% (active) in experiment [5]; 94.4% (active) in experiment [6].
Regarding `CCCOc1ccc(Br)cc1CSC(=N)N`, the inhibition in experiment [1] was 17.9%; in experiment [2], 33.3% (active); in experiment [3], 9.34%; in experiment [4] it was 102% (active); in experiment [5], 53.8% (active); in experiment [6], 83.7% (active).
Consider `c1ccc(C[n+]2cccc3c4ccccc4ccc32)cc1`, for which the inhibition in experiment [1] was 32.6%; in experiment [2] it was 54.8% (active); in experiment [3], 41.7% (active); in experiment [4] it was 83.4% (active); in experiment [5], 74.3% (active); in experiment [6] it was 70.4% (active).
Take `Cc1ccc(C(=O)Nc2sc3c(c2C(=O)O)CCC(C)C3)o1` (stereo not drawn): the inhibition is 28% in experiment [1]; 68.3% (active) in experiment [2]; 53.4% (active) in experiment [3]; 89.5% (active) in experiment [4]; 85.8% (active) in experiment [5]; 77% (active) in experiment [6].
Regarding `CCOC(=O)c1sc(N(Cc2ccccc2)C(=O)COC(=O)c2ccc(O)cc2)nc1C`, the inhibition is 69.3% (active) in experiment [1]; 37.4% (active) in experiment [2]; -92.1% in experiment [3]; 55.2% (active) in experiment [4]; 61.2% (active) in experiment [5]; 37.1% (active) in experiment [6].
In the case of `CC(C)CCOc1cccc(OCC(=O)Nc2ccncc2)c1`, the inhibition in experiment [1] was -1.73%; in experiment [2] it was 35.9% (active); in experiment [3] it was 21.4%; in experiment [4], 61% (active); in experiment [5] it was 60.3% (active); in experiment [6] it was 58.9% (active). The inhibition was 27.6% in experiment [7] and 38% in experiment [8].
As for `Cc1ccc2nc(NC(=O)CSCC(=O)OCC(=O)c3ccc(Br)cc3)sc2c1`, the inhibition is 36.5% in experiment [1], 40.5% (active) in experiment [2], 77.8% (active) in experiment [7] and 89.2% (active) in experiment [8].
Take `Cc1cccc(C)c1NS(=O)(=O)c1ccc(-c2cnc(C3CC3)o2)cc1`: the inhibition is 43.2% (active) in experiment [1], 15.3% in experiment [2], 2.97% in experiment [7] and 17.2% in experiment [8].
The like results for `COc1cc(/C=C/C(=O)c2ccc(F)cc2)cc(OC)c1OC` were, in that order, 50.5% (active), 34.7% (active), 21.9% and 28.1%.
On the same counts, the results for `Cc1ccc(-n2c(C)cc(C(=O)COc3cccnc3[N+](=O)[O-])c2C)cc1` are 34.5%, -10.3%, -23% and 64% (active).
As for `CCCCCCC[N+](CC)(CC)CCCCc1ccc(Cl)cc1`, the inhibition in experiment [1] is 22.1%; in experiment [2] it was 28.2%; in experiment [4], 79% (active); in experiment [5], 66.2% (active).
Consider `COC(=O)c1ccc2c(=O)n(CCCCCC(=O)O)c(=S)[nH]c2c1`, for which the inhibition in experiment [1] is 16.4%; in experiment [2], 15.1%; in experiment [7], 6.79%; in experiment [8], 32.2%.
Take `Cc1ccccc1Nc1nc(N)nc(CCl)n1`: the inhibition in experiment [1] was 22.9%; in experiment [2], 0.42%; in experiment [7], -11.3%; in experiment [8], 52.5% (active).
In the case of `Cc1ccc(CSC(Nc2ccc(F)cc2)=C(C#N)C#N)cc1`, the inhibition was 4.71% in experiment [1]; 28.5% in experiment [2]; 19.4% in experiment [3]; 59.8% (active) in experiment [4]; 59.9% (active) in experiment [5]; 45% (active) in experiment [6]. For the same molecule, the inhibition in experiment [7] is 12.8%; in experiment [8] it was 31.9%.
As for `Cc1ccc(C(=O)NNC(=O)CCCN2C(=O)/C(=C/c3ccccc3Cl)SC2=S)cc1`, the inhibition in experiment [1] is 20.4%; in experiment [2] it was 21.8%; in experiment [7] it was 53.4% (active); in experiment [8], 60.2% (active).
Take `COc1ccc(OCC(=O)N/N=C/c2ccc(O[C@@H]3O[C@H](CO)[C@@H](O)[C@H](O)[C@H]3O)cc2)cc1`: the inhibition in experiment [1] was 20.5%; in experiment [2], 60.1% (active); in experiment [4] it was 64.5% (active); in experiment [5], 72.1% (active).
For `Cc1nc([N+](=O)[O-])c(Sc2nc3ccccc3n2C)n1Cc1ccccc1`, the inhibition in experiment [1] is 30.1%; in experiment [2], 13.4%; in experiment [7], 31.9%; in experiment [8] it was 46.5%.
On the same counts, the results for `Cc1nc([N+](=O)[O-])c(Sc2nc3ccccc3[nH]2)n1Cc1ccccc1` are 16.1%, 6.02%, -3.82% and 32.5%.
